Measured values taken from PubChem BioAssay (NCI).
Where “and” joins values, the source holds several entries; their conditions need not be identical. Equal entries are not always repeated. The panel holds about 79,000 compounds, 15% with a hit somewhere; the sample as a whole holds those more often. Unmarked numbers belong to inactive results. Calls of active or inactive are those of the source. Cut-off read from the data, not from the text of the source: active = growth inhibition above about 70%; inactive = the rest.

Key:
[1] = NCI Yeast Anticancer Drug Screen. Data for the rad50 strain (AID 155);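 note: 0% = growth of vehicle-only cultures of the same strain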; conditions: S. cerevisiae rad50 strain growth inhibition; at 50.0 µM; stronger effect = higher value
Procedure, shortened: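 Readout: growth inhibition relative to vehicle-treated cultures. Compound exposure was carried out in a genetically defined yeast strain deficient in DNA damage repair.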

[2] = NCI Yeast Anticancer Drug Screen. Data for the mec2-1 strain (AID 157); conditions: S. cerevisiae mec2-1 strain, at 50.0 µM, stronger effect = higher value
Procedure, shortened: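 Mutant yeast (mec2-1) grown with compound; growth inhibition relative to vehicle control reported.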

[3] = NCI Yeast Anticancer Drug Screen. Data for the sgs1 mgt1 strain (AID 161);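 note: 0% = growth of cultures given vehicle only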; conditions: S. cerevisiae sgs1 mgt1 strain, at 50.0 µM, stronger effect = higher value
Procedure, shortened: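 Compounds are added to genetically altered yeast, and growth is compared with cultures given vehicle alone to give percent inhibition.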

[4] = NCI Yeast Anticancer Drug Screen. Data for the cln2 rad14 strain (AID 165);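 note: 0% = growth equal to vehicle treated cultures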; conditions: S. cerevisiae cln2 rad14 strain, at 50.0 µM, stronger effect = higher value
Procedure, shortened: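 Readout is yeast growth inhibition versus vehicle-treated controls, using a strain with cln2 and rad14 alterations exposed to compound.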

[5] = NCI Yeast Anticancer Drug Screen. Data for the bub3 strain (AID 167); conditions: S. cerevisiae bub3 mutant strain, at 50.0 µM, stronger effect = higher value
Procedure, shortened: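 Readout: yeast growth inhibition, expressed relative to vehicle-only wells. The test organism is a mutant strain from a panel with lesions in DNA repair or checkpoint genes.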

[6] = NCI Yeast Anticancer Drug Screen. Data for the mlh1 rad18 strain (AID 175); conditions: S. cerevisiae mlh1 rad18 strain growth inhibition; at 50.0 µM; stronger effect = higher value
Procedure, shortened: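 Genetically defined yeast (DNA repair-deficient) exposed to compounds; growth inhibition determined relative to vehicle.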

Compound | growth inhibition [1] | growth inhibition [2] | growth inhibition [3] | growth inhibition [4] | growth inhibition [5] | growth inhibition [6]
C=CCOC(N)=O | 6.85% | 8.3% | -0.3% | 20.9% | 22.5% | 1.65%
O=C1CC2OCC=C3CN4CCC56c7ccccc7N1C5C2C3CC46O (stereo not drawn) | 25.3% | -21.2% | 6.1% | -1.2% | 30.7% | -62.1%
O=C(CCl)NC1CCCCC1 | 9.7% | -8.45% | 7.15% | -4.25% | 10.9% | -6.45%
COc1cc([C@@H]2c3cc4c(c(O)c3C[C@H]3COC(=O)[C@@H]32)OCO4)cc(OC)c1OC | -5.65% and 13.2% | 9.3% and 7.85% | 2.65% and 2.95% | 0.1% and 15.8% | 15.4% and 23.4% | 28.2% and 30.5%
CCCCSP(SCCCC)N1CCCCC1 | 94.7% (active) | 89.4% (active) | 91.3% (active) | 31.1% | 79.8% (active) | 88% (active)
CN(C)c1ccc(/C=C/[N+](=O)[O-])cc1 | -3% | -17.4% | 12.4% | -15.7% | 0.6% | -3.25%
N#Cc1ccc(NN=O)cc1 | 15.9% | -3.15% | 10.4% | -0.2% | 25% | 28.1%
CCOC(=O)C(CCc1ccc(N(CCCl)CCCl)cc1)(NC(C)=O)C(=O)OCC | 1.5% | -32.6% | 8.65% | -4.35% | -16.8% | -39.9%
CC1=CC(=O)C=CC1=O | 39.1% | 52.3% | 28.9% | 12.4% | 11.3% | 55.4%
COc1cc(CCN(C)C)c([N+](=O)[O-])cc1OC | 7.9% | 21.6% | 19.3% | 17% | 0.2% | 34.7%
CCC(=O)O[C@H]1CC[C@H]2[C@@H]3CCC4=C/C(=N/NC(=O)c5cccc6c(=O)c7ccccc7[nH]c56)CC[C@]4(C)[C@H]3CC[C@]12C | 13.7% | 15.5% | -16.4% | -8.75% | -17.2% | -7.95%
Nc1cccc2scnc12 (tested in a mixture with another compound) | -13.9% | 3.8% | 29.7% | -7.85% | -10.3% | 19.1%
COc1cc(C2CNCc3cc(OC)c(O)cc32)ccc1O (stereo not drawn) | 0.05% | -7.1% | -11.1% | -17.8% | -9.85% | 1.2%
CC1=NN(c2ccccc2)C(=O)C1N=Nc1ccc([As](=O)(O)O)c(O)c1 (stereo not drawn) | 15.9% | -8.6% | -6.8% | -19.9% | -26.5% | -3.65%
CC(N)Cc1ccc(Cl)cc1 (stereo not drawn) | 14.5% | -0.3% | 1.9% | -15.6% | -14.9% | 3.6%
Cc1ccc(N)c(N)c1 | 18.6% and 6.85% | -5% and -3.75% | 9.3% and -3.35% | 9.8% and 32.2% | 7.75% and -7.95% | 19% and 7.5%
COc1ccc2c(c1OC(C)=O)-c1cc(O)cc3c1C(C2)N(C(=O)CN(CCCl)CCCl)CC3 (stereo not drawn) | 19.6% and 6.5% | 8.65% and 5.4% | 24.7% and -25.4% | 10.8% and -4.95% | 22.2% and -7.95% | -21.7% and -30.4%
CC(NC(=O)C(c1ccccc1)c1ccccc1)C(=O)O (stereo not drawn) | 2.35% | 12.6% | -1.5% | -17.2% | 1.4% | 14.9%
CCCCN1CCC2(CC1)C(=O)NC(=S)NC2=O | -12.4% | -2.5% | -3.65% | 4.65% | 6.25% | -22.3%

Compound | growth inhibition [1] | growth inhibition [2] | growth inhibition [3] | growth inhibition [4] | growth inhibition [5] | growth inhibition [6]
CCCN(CCC)c1c([N+](=O)[O-])cc(C(=O)N(CC)CC)cc1[N+](=O)[O-] | 40.6% | 29.8% | 37.4% | 13.8% | 34.1% | 11.3%
CC(=O)[O-].[Ni].c1ccc(/C(=N\Nc2ccccn2)c2ccccn2)cc1 | 19.8% | 3.15% | 4.25% | -3.7% | -4.6% | 18.6%
Cc1cc(Cl)ccc1N | 32.4% | 6.1% | 0.65% | 12.2% | 24.4% | 21.4%
Clc1ccc(Br)cc1 | 4.25% | -1.55% | -5.75% | -7.95% | 0.45% | -1.35%
c1ccc(C[n+]2ccc(-c3ccccc3)cc2)cc1 | -5.75% | 5.5% | -0.35% | -7.25% | -7.15% | -19.5%
O.O.[NH-]C1CCCCC1[NH-].[Pt+2] (stereo not drawn) | 19.6% | 33.6% | 6.25% | -5.95% | 3.05% | 44.2%
C1CC[N-]CC1.CC(=N\O)/C(C)=N/O.CC(=N\O)/C(C)=N/O.[CH2-]c1ccccc1.[Co+2] | -3.75% | -0.9% | -13.4% | -36% | 16.4% | -4.5%
COc1ccc([C@H]2N[C@@H]2c2ccccn2)cc1 | 3.25% | -1.5% | -7.2% | 17.1% | 4.8% | 20.9%
O=[N+]([O-])c1ccc([Se]c2ncccn2)c([N+](=O)[O-])c1 | -14.8% | 1.95% | -19.4% | -8.75% | -3.15% | 0.5%
CCOC(=O)C(Br)C(C)C (stereo not drawn) | 24.1% | 12% | 16.1% | 24.6% | 7.6% | 10.5%
CC(C)(C)c1cc(O)ccc1O | 22.5% | -1.55% | -29.1% | -0.25% | -25.7% | 24.5%
O=C(/C=C/c1ccc([N+](=O)[O-])cc1Cl)Nc1cccc(S(=O)(=O)F)c1 | 6% | 16.8% | -0.35% | 18.2% | -6.3% | -8.2%
[Ni+2].[S-]CC[S-] | 0.4% | 12.4% | -8.75% | 1.95% | 0.4% | -4.85%
CS(=O)(=O)OC1C2CC(C1OS(C)(=O)=O)C(c1ccccc1)C2C(=O)O (stereo not drawn) | 25% | 21% | 31.4% | 12.2% | -1.85% | 34.2%
CN(C)P(=O)(N(C)C)N(C)C | 23.2% | 6.4% | -7.05% | -16.9% | 23.6% | 25.1%
C[CH2][Sn]([CH2]C)([O]C(=O)c1ccc(F)cc1)[O]C(=O)c1ccc(F)cc1 | 30.5% | 17.7% | 38.5% | 15.1% | 15.2% | 17.6%
O=C1NC(=O)C(CC(Br)CBr)(c2ccccc2)C(=O)N1 (stereo not drawn) | 16.6% | -1.45% | 20.8% | 11.4% | -0.75% | 11.2%
[Co+2].[Co+2].[O-]CCCN=Cc1ccccc1[O-].[O-]CCCN=Cc1ccccc1[O-] | 53.5% | 46% | 60.8% | -5.1% | 30.6% | 58.1%
[Cl][Pt+2][Cl].c1ccc(CC2CC[N-]CC2)cc1.c1ccc(CC2CC[N-]CC2)cc1 | -11.6% | 1.1% | 1.3% | 2.35% | 9.3% | -3.6%
